PubChem BioAssay AID602393 (Broad Institute, 2012)
About 7,000 (2%) of roughly 350,000 compounds were called active. The sample as a whole holds a higher share of actives than the screen did. A number with no mark means an inactive call. No stated cut-off is given here; in the data, active means activation above about 40%; inconclusive means no clear call, values can overlap the other calls; inactive means below that.

Assay: raisers of Bmi1 knock-in reporter signal – mouse ES cells, Bmi1 luciferase knock-in, single point, esBAF inhibitor project, primary screen (AID 602393);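 further: 0% = median of the plate's neutral control wells and 100% = double that signal; a rise in the Bmi1 reporter signal indicates esBAF inhibition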
Details: 24 h, at 12.5 µM, stronger effect = higher value, 100% = twice the neutral-well signal

In order of falling reporter increase:
1. CS(=O)(=O)N1CCc2cc(C(=O)Nc3ccccc3Br)ccc21  34.7%
2. O=C(NCC(=O)N1CCN(c2ccccc2F)CC1)c1cccs1  28.1%
3. CC(C)NC(=O)Nc1ccc2c(c1)C(=O)N([C@@H](C)CO)C[C@H](C)[C@@H](CN(C)C(=O)Nc1ccc(F)cc1)OCCCC[C@H](C)O2  11.9%
4. O=C(C[C@@H]1CC[C@H]2NC[C@H](O)COC[C@@H]2O1)NCCN1CCCCC1  6.52%
5. CN1C(=O)c2cc(NC(=O)Nc3ccccc3Cl)ccc2OC[C@H]2O[C@@H](CC(=O)O)CC[C@H]21  3.49%
6. COCC#Cc1cnc2c(c1)C(=O)N([C@@H](C)CO)C[C@@H](C)[C@H](CN(C)C(=O)c1cnccn1)O2  3.45%
7. CC(=O)Nc1cccc(NC(=O)c2ccc3c(c2)CCN3S(C)(=O)=O)c1  2.43%
8. O=C(O)C[C@H]1C[C@@H]2c3cc(NC(=O)Nc4ccc(C(F)(F)F)cc4)ccc3O[C@@H]2[C@@H](CO)O1  2.29%
9. CCN(c1cccc(C)c1)S(=O)(=O)c1ccc(-c2coc(C)n2)cc1  2.04%
10. O=C(CCc1ccccc1F)N1CCN(c2ccccc2)CC1  1.91%
11. O=C(Cc1ccccn1)N[C@H]1CC[C@H](CCNS(=O)(=O)c2cccc(F)c2)O[C@@H]1CO  0.895%
12. COCC#Cc1cnc2c(c1)C(=O)N([C@H](C)CO)C[C@H](C)[C@H](CN(C)C(=O)Nc1cc(F)ccc1F)O2  -0.321%
13. COCC1CCN(C(=O)C2CCC(=O)N(CC3CCCCC3)C2)CC1 (centres undefined)  -0.459%
14. CN(C)C(=O)C[C@H]1CC[C@@H](NC(=O)Nc2cccc(F)c2)[C@H](CO)O1  -0.909%
15. O=C(CC(F)(F)F)N1C[C@H]2[C@@H](c3ccccc31)[C@H](CO)N2C(=O)Cc1cccnc1  -1.13%
16. CCCC(=O)Nc1ccc2c(c1)C(=O)N(C)C[C@@H](OC)[C@@H](C)CN(C(=O)CC)[C@H](C)CO2  -1.94%
17. COC(=O)C[C@H]1CC[C@@H](NC(=O)c2ccccc2)[C@@H](CO)O1  -2.05%
18. CCCN1C[C@H](C)[C@@H](OC)CN(C)C(=O)c2ccc(NC(=O)C3CCOCC3)cc2OC[C@H]1C  -2.07%
19. C=CCN1C(=O)C(Cc2cccc(Cl)c2)S/C1=N/N=C/c1ccco1 (centres undefined)  -2.3%
20. COc1ccc(S(=O)(=O)Nc2ccc3c(c2)CC(=O)N([C@H](C)CO)C[C@H](C)[C@@H](CN(C)C)O3)cc1  -3.65%
21. COCC(=O)Nc1ccc2c(c1)C(=O)N(C)C[C@H](OC)[C@@H](C)CN(C(=O)c1cnccn1)[C@H](C)CO2  -3.88%
22. CCN(CC)C(=O)C1=C(C)N(Cc2ccc(OC)cc2)C(=O)C(CC(=O)NCc2ccco2)C1 (centres undefined)  -3.89%
23. O=C(C1CCC(=O)N(C2CC2)C1)N1CCN(c2ccc(Cl)cc2)CC1 (centres undefined)  -7.88%
24. COc1ccc(-c2cn3ccc(C)cc3n2)cc1  -61.7%

With CCN(CC)S(=O)(=O)c1ccc(-c2cn3ccc(C)cc3n2)cc1 the reporter increase was 42.3% (active).
In the case of O=C(CCSc1ccccc1)N1CCN(c2ccccc2F)CC1, the reporter increase was 65.1% (active).
In the case of CS(=O)(=O)N1CCc2cc(C(=O)Nc3ccccc3)ccc21, the reporter increase was 47.5% (active).
For COc1ccc(CN2C(=O)C(C)S/C2=N/N=C/c2ccco2)cc1 (centres undefined), the reporter increase was 70.2% (active).
For CC(C)C1CCN(C(=O)C2CCC(=O)N(C3CCCCCC3)C2)CC1 (centres undefined), the reporter increase was 55.6% (active).
